Assay results as given in PubChem BioAssay (NCI).
The panel holds about 83,000 compounds, 20% with a hit somewhere; the sample as a whole holds those more often.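 Cells were grown in 96-well plates and exposed to the test compound at a single concentration for 48 hours; results are reported as percent growth, with values below 10 considered active.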 The source made the active and inactive calls.

Assays:
Assay in all cases: NCI-60 one-dose screen, 48 h (100 = growth as untreated, 0 = no growth, -100 = all killed)
Conditions in all cases: 10 µM unless noted
SK-MEL-2 melanoma = tested on: SK-MEL-2 melanoma
EKVX NSCLC = tested on: EKVX NSCLC
SN12C renal = tested on: SN12C renal
UO-31 renal = tested on: UO-31 renal
TK-10 renal = tested on: TK-10 renal
ACHN renal = tested on: ACHN renal
CAKI-1 renal = tested on: CAKI-1 renal
CCRF-CEM leukemia = tested on: CCRF-CEM leukemia
MOLT-4 leukemia = tested on: MOLT-4 leukemia
SR leukemia = tested on: SR leukemia
RPMI-8226 leukemia = tested on: RPMI-8226 leukemia
OVCAR-8 ovarian = tested on: OVCAR-8 ovarian
OVCAR-5 ovarian = tested on: OVCAR-5 ovarian
OVCAR-4 ovarian = tested on: OVCAR-4 ovarian
SK-OV-3 ovarian = tested on: SK-OV-3 ovarian
IGROV1 ovarian = tested on: IGROV1 ovarian
OVCAR-3 ovarian = tested on: OVCAR-3 ovarian
HS 578T breast = tested on: HS 578T breast
NCI/ADR-RES ovarian = tested on: NCI/ADR-RES ovarian
A498 renal = tested on: A498 renal

Measured: growth

Cc1ccc[n+](CCC(N)=O)c1
inactive: SK-MEL-2 melanoma 97.7% | EKVX NSCLC 90.2% | SN12C renal 92% | UO-31 renal 85.9% | TK-10 renal 94.9% | ACHN renal 105% | CAKI-1 renal 91.6% | CCRF-CEM leukemia 90.8% | MOLT-4 leukemia 90.9% | SR leukemia 59.8% | RPMI-8226 leukemia 102% | OVCAR-8 ovarian 103% | OVCAR-5 ovarian 93.8% | OVCAR-4 ovarian 87.4% | SK-OV-3 ovarian 94.7% | IGROV1 ovarian 98.7% | OVCAR-3 ovarian 111% | HS 578T breast 87.3% | NCI/ADR-RES ovarian 97.4%

CNc1ccccc1C(N)=O
inactive: SK-MEL-2 melanoma 103% | EKVX NSCLC 98.4% | SN12C renal 94.8% | UO-31 renal 75.5% | TK-10 renal 105% | ACHN renal 97.1% | CAKI-1 renal 81.4% | CCRF-CEM leukemia 102% | MOLT-4 leukemia 117% | SR leukemia 109% | RPMI-8226 leukemia 110% | OVCAR-8 ovarian 103% | OVCAR-5 ovarian 117% | OVCAR-4 ovarian 109% | SK-OV-3 ovarian 107% | IGROV1 ovarian 100% | OVCAR-3 ovarian 114% | NCI/ADR-RES ovarian 97.9%

CC(C)Sc1ncnc2nc[nH]c12
inactive: SK-MEL-2 melanoma 108% | EKVX NSCLC 94.7% | SN12C renal 96.7% | UO-31 renal 95.9% | TK-10 renal 116% | ACHN renal 99.6% | CAKI-1 renal 101% | CCRF-CEM leukemia 111% | MOLT-4 leukemia 146% | SR leukemia 122% | RPMI-8226 leukemia 118% | OVCAR-8 ovarian 107% | OVCAR-5 ovarian 101% | OVCAR-4 ovarian 115% | OVCAR-3 ovarian 120% | HS 578T breast 139% | NCI/ADR-RES ovarian 102%

O=C(O)c1ccc(OCc2ccccc2)cc1
inactive: SK-MEL-2 melanoma 101% | EKVX NSCLC 110% | SN12C renal 98.2% | UO-31 renal 89.6% | TK-10 renal 96.7% | ACHN renal 94.3% | CAKI-1 renal 92.7% | CCRF-CEM leukemia 104% | MOLT-4 leukemia 98% | SR leukemia 99.8% | RPMI-8226 leukemia 97.5% | OVCAR-8 ovarian 97.9% | OVCAR-5 ovarian 93.5% | OVCAR-4 ovarian 102% | SK-OV-3 ovarian 98.8% | IGROV1 ovarian 91.1% | OVCAR-3 ovarian 118% | HS 578T breast 96% | NCI/ADR-RES ovarian 104%

CCC12OC(COc3ccccc3)CN1CCN2c1ccccc1 (configuration not stated)
inactive: SK-MEL-2 melanoma 99.4% [100 µM] | EKVX NSCLC 95.2% [100 µM] | SN12C renal 96.1% [100 µM] | UO-31 renal 75.2% [100 µM] | TK-10 renal 146% [100 µM] | ACHN renal 97.3% [100 µM] | CAKI-1 renal 89% [100 µM] | CCRF-CEM leukemia 101% [100 µM] | MOLT-4 leukemia 94.5% [100 µM] | SR leukemia 96.9% [100 µM] | RPMI-8226 leukemia 94.4% [100 µM] | OVCAR-8 ovarian 96.5% [100 µM] | OVCAR-5 ovarian 98% [100 µM] | OVCAR-4 ovarian 95.5% [100 µM] | SK-OV-3 ovarian 106% [100 µM] | IGROV1 ovarian 93.4% [100 µM] | OVCAR-3 ovarian 110% [100 µM] | HS 578T breast 99.1% [100 µM] | NCI/ADR-RES ovarian 100% [100 µM]

Cc1cc(Cl)cc(Cc2cc(Cl)cc(C)c2O)c1O
inactive: EKVX NSCLC 53.9% | TK-10 renal 34.6% | OVCAR-8 ovarian 48.2% | OVCAR-5 ovarian 69% | OVCAR-4 ovarian 22.2% | SK-OV-3 ovarian 51.5%
active: SK-MEL-2 melanoma -18.1% | SN12C renal 2.59% | UO-31 renal 7.78% | ACHN renal 7.14% | CAKI-1 renal 3.84% | CCRF-CEM leukemia 5.51% | MOLT-4 leukemia -15.1% | SR leukemia 1.17% | RPMI-8226 leukemia -22.8% | OVCAR-3 ovarian -2.69% | HS 578T breast 4.77% | NCI/ADR-RES ovarian -10.7%

COC1=C(OC)C(=O)C(SC/C=C(\C)CCCC(C)CCCC(C)CCCC(C)C)=CC1=O (configuration not stated)
active: SK-MEL-2 melanoma -11.3% | UO-31 renal -3.97% | IGROV1 ovarian -9.75%
inactive: EKVX NSCLC 27.6% | SN12C renal 15.4% | TK-10 renal 56% | ACHN renal 20.6% | CAKI-1 renal 102% | A498 renal 16.8% | MOLT-4 leukemia 10.4% | OVCAR-8 ovarian 18.7% | OVCAR-5 ovarian 25.7% | OVCAR-4 ovarian 27.9% | SK-OV-3 ovarian 45.4% | OVCAR-3 ovarian 13.6% | HS 578T breast 63.6% | NCI/ADR-RES ovarian 11.6%

CC(=O)C[n+]1ccc(C)cc1Sc1ccccc1C
active: CCRF-CEM leukemia 1.97%
inactive: SK-MEL-2 melanoma 127% | EKVX NSCLC 103% | SN12C renal 64.8% | UO-31 renal 78.5% | TK-10 renal 106% | ACHN renal 97.1% | CAKI-1 renal 102% | MOLT-4 leukemia 54.7% | SR leukemia 130% | RPMI-8226 leukemia 98.6% | OVCAR-8 ovarian 88.7% | OVCAR-5 ovarian 90% | OVCAR-4 ovarian 100% | SK-OV-3 ovarian 108% | IGROV1 ovarian 120% | OVCAR-3 ovarian 102% | HS 578T breast 95.7% | NCI/ADR-RES ovarian 101%

C=C1CC2(OC1=O)C(=O)N(C)c1ccc(I)cc12 (configuration not stated)
inactive: SK-OV-3 ovarian 67.6%
active: SK-MEL-2 melanoma -73.1% | EKVX NSCLC -46.4% | SN12C renal -12% | UO-31 renal -66% | TK-10 renal -80.9% | ACHN renal -84.5% | CAKI-1 renal -91.3% | A498 renal -13.6% | MOLT-4 leukemia -50.1% | RPMI-8226 leukemia -60% | OVCAR-8 ovarian -8.98% | OVCAR-5 ovarian -10.3% | OVCAR-4 ovarian -87.6% | IGROV1 ovarian -66.9% | OVCAR-3 ovarian -96.9% | HS 578T breast -5.25% | NCI/ADR-RES ovarian -66%

CCCCCC(=O)OCCC1CCCCC1
inactive: SK-MEL-2 melanoma 106% | EKVX NSCLC 108% | SN12C renal 97.2% | UO-31 renal 92.2% | TK-10 renal 99% | ACHN renal 107% | CAKI-1 renal 103% | CCRF-CEM leukemia 83.8% | MOLT-4 leukemia 95.7% | SR leukemia 88.9% | RPMI-8226 leukemia 103% | OVCAR-8 ovarian 104% | OVCAR-5 ovarian 105% | OVCAR-4 ovarian 101% | SK-OV-3 ovarian 106% | IGROV1 ovarian 108% | OVCAR-3 ovarian 95.3% | HS 578T breast 89.7% | NCI/ADR-RES ovarian 103%

CCOC(=O)/C(O)=C(\C=N\C(=S)Nc1ccc(Cl)c(Cl)c1)C(=O)OCC
inactive: SK-MEL-2 melanoma 116% | EKVX NSCLC 82.8% | SN12C renal 93.4% | UO-31 renal 70.9% | TK-10 renal 117% | ACHN renal 96.3% | CAKI-1 renal 89.2% | CCRF-CEM leukemia 97.7% | MOLT-4 leukemia 76.5% | SR leukemia 85.7% | RPMI-8226 leukemia 80.1% | OVCAR-8 ovarian 92.5% | OVCAR-5 ovarian 91.8% | OVCAR-4 ovarian 60.2% | SK-OV-3 ovarian 81.6% | IGROV1 ovarian 101% | OVCAR-3 ovarian 100% | HS 578T breast 95.6% | NCI/ADR-RES ovarian 90.8%

CC(C)(CC(=O)O)CC(=O)O
inactive: SK-MEL-2 melanoma 107% | EKVX NSCLC 97.4% | SN12C renal 97.2% | UO-31 renal 94% | TK-10 renal 96.5% | ACHN renal 104% | CAKI-1 renal 97.7% | CCRF-CEM leukemia 105% | MOLT-4 leukemia 100% | SR leukemia 99.3% | RPMI-8226 leukemia 104% | OVCAR-8 ovarian 121% | OVCAR-5 ovarian 99.5% | OVCAR-4 ovarian 108% | SK-OV-3 ovarian 120% | IGROV1 ovarian 111% | OVCAR-3 ovarian 105% | HS 578T breast 111% | NCI/ADR-RES ovarian 99.9%

CCOS(=O)(=O)c1ccc([N+](=O)[O-])cc1
inactive: SK-MEL-2 melanoma 102% | EKVX NSCLC 110% | SN12C renal 101% | UO-31 renal 88.9% | TK-10 renal 95% | ACHN renal 103% | CAKI-1 renal 99% | CCRF-CEM leukemia 99.2% | MOLT-4 leukemia 98.5% | SR leukemia 88.2% | RPMI-8226 leukemia 106% | OVCAR-8 ovarian 104% | OVCAR-5 ovarian 103% | OVCAR-4 ovarian 101% | SK-OV-3 ovarian 111% | IGROV1 ovarian 105% | OVCAR-3 ovarian 106% | HS 578T breast 108% | NCI/ADR-RES ovarian 105%

CCC1CCC(C)NC1 (configuration not stated)
inactive: SK-MEL-2 melanoma 115% | EKVX NSCLC 92.5% | SN12C renal 106% | UO-31 renal 93.5% | TK-10 renal 97.3% | ACHN renal 102% | CAKI-1 renal 102% | A498 renal 65.6% | MOLT-4 leukemia 105% | RPMI-8226 leukemia 98.6% | OVCAR-8 ovarian 102% | OVCAR-5 ovarian 107% | OVCAR-4 ovarian 107% | SK-OV-3 ovarian 111% | IGROV1 ovarian 110% | OVCAR-3 ovarian 104% | HS 578T breast 95.7% | NCI/ADR-RES ovarian 101%

CCOC(=O)CNC(=O)Sc1ccc(C(C)(C)C)cc1
inactive: SK-MEL-2 melanoma 87.1% | EKVX NSCLC 111% | SN12C renal 93.5% | UO-31 renal 64.2% | TK-10 renal 96% | ACHN renal 101% | CAKI-1 renal 100% | A498 renal 119% | MOLT-4 leukemia 32.5% | OVCAR-8 ovarian 94% | OVCAR-5 ovarian 123% | OVCAR-4 ovarian 89.7% | SK-OV-3 ovarian 116% | IGROV1 ovarian 74.9% | OVCAR-3 ovarian 104% | HS 578T breast 99.2% | NCI/ADR-RES ovarian 102%

C=CCOc1ccc(Cl)cc1Cl
inactive: SK-MEL-2 melanoma 119% | EKVX NSCLC 103% | SN12C renal 105% | UO-31 renal 93.5% | TK-10 renal 113% | ACHN renal 102% | CAKI-1 renal 98% | A498 renal 107% | MOLT-4 leukemia 52% | RPMI-8226 leukemia 113% | OVCAR-8 ovarian 119% | OVCAR-5 ovarian 93.1% | OVCAR-4 ovarian 106% | SK-OV-3 ovarian 118% | IGROV1 ovarian 116% | OVCAR-3 ovarian 111% | HS 578T breast 113% | NCI/ADR-RES ovarian 109%

CC(=O)Nc1ccc(O)c(C)c1
inactive: SK-MEL-2 melanoma 104% | EKVX NSCLC 112% | SN12C renal 102% | UO-31 renal 95.1% | TK-10 renal 93.2% | ACHN renal 99.4% | CAKI-1 renal 97.5% | CCRF-CEM leukemia 95.4% | MOLT-4 leukemia 85.2% | SR leukemia 94.6% | RPMI-8226 leukemia 105% | OVCAR-8 ovarian 100% | OVCAR-5 ovarian 104% | OVCAR-4 ovarian 100% | SK-OV-3 ovarian 105% | IGROV1 ovarian 110% | OVCAR-3 ovarian 107% | HS 578T breast 107% | NCI/ADR-RES ovarian 102%
